The source made the active and inactive calls. How the source made its calls: active means hit-call score of the fitted dose curve at least 0.9, where 1 is the maximum; inactive means score below 0.9.
What was measured:
[1] = read-out: TIMP metallopeptidase inhibitor 1 (TIMP1), TIMP1 (gene 7076); experiment: BSK_hDFCGF_TIMP1: BioMAP Diversity Plus: hDFCGF Assay for TIMP metallopeptidase inhibitor 1 (TIMP1) Biomarker Activity (AID 2283062); settings: primary human foreskin fibroblasts; actives raise or lower the signal
Outline: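 TIMP-1 measured by ELISA 24 h after chemical dosing of primary human skin fibroblasts, with gain or loss fitted relative to DMSO. Parallel SRB staining (560 nm) monitored overt cytotoxicity.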

[2] = read-out: Monokine induced gamma interferon (MIG), CXCL9 (gene 4283); experiment: BSK_hDFCGF_MIG: BioMAP Diversity Plus: hDFCGF Assay for Monokine induced gamma interferon (MIG) Biomarker Activity (AID 2283063); settings: primary human foreskin fibroblasts; actives raise or lower the signal
Outline: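 Human primary foreskin fibroblasts in the hDFCGF system, exposed to test chemical for 24 h; MIG measured by ELISA. Bidirectional curve fitting against DMSO negative control as activity baseline.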

[3] = read-out: Intercellular Adhesion Molecule 1 (ICAM1), ICAM1 (gene 3383); experiment: BSK_KF3CT_ICAM1: BioMAP Diversity Plus: KF3CT Assay for Intercellular Adhesion Molecule 1 (ICAM1) Biomarker Activity (AID 2283067); settings: primary human keratinocytes with fibroblasts; actives raise or lower the signal
Outline: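 Cell-surface ICAM-1 was measured by ELISA 24 h after dosing primary human skin keratinocytes co-cultured with fibroblasts. Parallel SRB staining tracked overt cytotoxicity. Gain or loss of signal was fitted relative to DMSO.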

[4] = read-out: Interferon-gamma inducible Protein 10 (IP10), CXCL10 (gene 3627); experiment: BSK_KF3CT_IP10: BioMAP Diversity Plus: KF3CT Assay for Interferon-gamma inducible Protein 10 (IP10) Biomarker Activity (AID 2283068); settings: primary human keratinocytes with fibroblasts; actives raise or lower the signal
Outline: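 KF3CT co-culture (keratinocytes + foreskin fibroblasts), 24 h compound, IP-10 by ELISA; bidirectional fit vs DMSO baseline.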

[5] = BSK_KF3CT_SRB: Viability Assessment in the BioMAP Diversity Plus: KF3CT Assay (AID 2283069); settings: primary human keratinocytes with fibroblasts;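 further: total protein by sulforhodamine B staining as a cytotoxicity measure; read 24 h after compound addition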
Outline: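 SRB read-out at 560 nm (0.1% stain, TCA-fixed cells) gauges overt cytotoxicity in a human skin keratinocyte–fibroblast co-culture 24 h post-dosing. Signal change was fitted bidirectionally relative to DMSO control.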

[6] = read-out: Interleukin-1 alpha (IL1a), IL1A (gene 3552); experiment: BSK_KF3CT_IL1a: BioMAP Diversity Plus: KF3CT Assay for Interleukin-1 alpha (IL1a) Biomarker Activity (AID 2283070); settings: primary human keratinocytes with fibroblasts; actives raise or lower the signal
Outline: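 Primary skin co-culture (keratinocytes, foreskin fibroblasts), 24 h exposure; ELISA for IL-1a; bidirectional curve fit vs DMSO.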

[7] = read-out: TIMP metallopeptidase inhibitor 2 (TIMP2), TIMP2 (gene 7077); experiment: BSK_KF3CT_TIMP2: BioMAP Diversity Plus: KF3CT Assay for TIMP metallopeptidase inhibitor 2 (TIMP2) Biomarker Activity (AID 2283071); settings: primary human keratinocytes with fibroblasts; actives raise or lower the signal
Outline: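 Measurements come from ELISA detection of TIMP-2 at 24 hours in a dosed human keratinocyte and foreskin fibroblast co-culture. DMSO serves as negative control and baseline.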

[8] = read-out: Transforming growth factor beta 1 (TGFb1), TGFB1 (gene 7040); experiment: BSK_KF3CT_TGFb1: BioMAP Diversity Plus: KF3CT Assay for Transforming growth factor beta 1 (TGFb1) Biomarker Activity (AID 2283072); settings: primary human keratinocytes with fibroblasts; actives raise or lower the signal
Outline: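 TGF-b1 ELISA on a 24 h dosed co-culture of human keratinocytes and foreskin fibroblasts; cytotoxicity tracked in parallel cultures by SRB staining.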

[9] = read-out: C-C motif chemokine 2 (Homo sapiens) (UniProt P13500); experiment: BSK_KF3CT_MCP1: BioMAP Diversity Plus: KF3CT Assay for Monocyte Chemoattractant Protein 1 (MCP1/CCL2) Biomarker Activity (AID 2283073); settings: primary human keratinocytes with fibroblasts; actives raise or lower the signal
Outline: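 ELISA read-out of MCP-1, 24 h post-dose, in primary human skin keratinocytes co-cultured with fibroblasts. Parallel SRB staining monitors cytotoxicity; changes fitted both directions relative to DMSO.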

[10] = read-out: urokinase plasminogen activator (uPA), PLAU (gene 5328); experiment: BSK_KF3CT_uPA: BioMAP Diversity Plus: KF3CT Assay for urokinase plasminogen activator (uPA) Biomarker Activity (AID 2283075); settings: primary human keratinocytes with fibroblasts; actives raise or lower the signal
Outline: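 Skin co-culture (keratinocytes + foreskin fibroblasts), human primary; 24 h post-dose; uPA by ELISA; gain/loss fit vs DMSO baseline.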

[11] = read-out: E-selectin (Homo sapiens) (UniProt P16581); experiment: BSK_LPS_Eselectin: BioMAP Diversity Plus: LPS Assay for Eselectin Biomarker Activity (AID 2283077); settings: primary human HUVEC with PBMC; actives raise or lower the signal
Outline: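 E-selectin ELISA on LPS-stimulated endothelial cell/PBMC co-cultures, read 24 h post-treatment; gains and losses fitted against DMSO. Parallel SRB staining (0.1% SRB after 10% TCA fixation, 560 nm) flags overt cytotoxicity.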

[12] = read-out: Interleukin-8 (IL8), CXCL8 (gene 3576); experiment: BSK_LPS_IL8: BioMAP Diversity Plus: LPS Assay for Interleukin-8 (IL8) Biomarker Activity (AID 2283078); settings: primary human HUVEC with PBMC; actives raise or lower the signal
Outline: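 ELISA read-out of IL-8 after 24 h chemical treatment of LPS-activated endothelial/PBMC human primary co-cultures. Changes either up or down relative to DMSO; overt cytotoxicity checked by sulforhodamine B staining in parallel wells.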

[13] = BSK_LPS_SRB: Viability Assessment in the BioMAP Diversity Plus: LPS Assay (AID 2283079); settings: primary human HUVEC with PBMC;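 further: total protein by sulforhodamine B absorbance as a cytotoxicity measure; measured one day after compound addition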
Outline: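 SRB viability endpoint: cells fixed with 10% TCA, stained with 0.1% SRB, read at 560 nm, 24 h post-dose. HUVEC/PBMC co-culture; signal change in either direction scored relative to DMSO.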

[14] = read-out: Interleukin-1 alpha (IL1a), IL1A (gene 3552); experiment: BSK_LPS_IL1a: BioMAP Diversity Plus: LPS Assay for Interleukin-1 alpha (IL1a) Biomarker Activity (AID 2283080); settings: primary human HUVEC with PBMC; actives raise or lower the signal
Outline: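 Readout is IL-1a level by ELISA, 24 h post-dose, fitted as gain or loss relative to DMSO. System: LPS-activated human primary co-culture of vascular endothelium and peripheral blood mononuclear cells, with parallel SRB total-protein cytotoxicity.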

[15] = read-out: Monocyte Chemoattractant Protein-1 (MCP1), CCL2 (gene 6347); experiment: BSK_LPS_MCP1: BioMAP Diversity Plus: LPS Assay for Monocyte Chemoattractant Protein-1 (MCP1) Biomarker Activity (AID 2283081); settings: primary human HUVEC with PBMC; actives raise or lower the signal;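 on AC50: secreted MCP-1 protein quantified by ELISA in culture supernatant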
Outline: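 Secreted MCP-1 read by ELISA at 24 h post-dosing in an LPS-activated co-culture of endothelial cells with peripheral blood mononuclear cells. Fits run in both directions, DMSO as baseline; parallel SRB staining tracks overt cytotoxicity.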

[16] = read-out: Matrix Metallopeptidase 1 (MMP1), MMP1 (gene 4312); experiment: BSK_hDFCGF_MMP1: BioMAP Diversity Plus: hDFCGF Assay for Matrix Metallopeptidase 1 (MMP1) Biomarker Activity (AID 2283064); settings: primary human foreskin fibroblasts; actives raise or lower the signal
Outline: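 ELISA read-out of MMP1 from human foreskin fibroblasts (primary skin cells), 24 h post-dose. Gain or loss of signal was fitted bidirectionally versus DMSO negative control; cytotoxicity was checked by SRB in parallel cultures.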

[17] = read-out: Vascular cell adhesion molecule 1 (VCAM1), VCAM1 (gene 7412); experiment: BSK_hDFCGF_VCAM1: BioMAP Diversity Plus: hDFCGF Assay for Vascular cell adhesion molecule 1 (VCAM1) Biomarker Activity (AID 2283065); settings: primary human foreskin fibroblasts; actives raise or lower the signal;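 on AC50: VCAM-1 protein level quantified by ELISA after 24 h chemical exposure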
Outline: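 ELISA readout of VCAM-1 on human dermal fibroblast primary cultures, 24 h after chemical exposure. Gain or loss of signal fitted in both directions against DMSO baseline.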

[18] = read-out: Matrix Metallopeptidase 9 (MMP9), MMP9 (gene 4318); experiment: BSK_KF3CT_MMP9: BioMAP Diversity Plus: KF3CT Assay for Matrix Metallopeptidase 9 (MMP9) Biomarker Activity (AID 2283074); settings: primary human keratinocytes with fibroblasts; actives raise or lower the signal
Outline: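 ELISA read-out of MMP-9 at 24 h post-dosing in a co-culture of human skin keratinocytes and foreskin fibroblasts. Gain or loss of signal was fitted in both directions against DMSO.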

[19] = read-out: Plasminogen activator inhibitor-1 (PAI1), SERPINE1 (gene 5054); experiment: BSK_hDFCGF_PAI1: BioMAP Diversity Plus: hDFCGF Assay for Plasminogen activator inhibitor-1 (PAI1) Biomarker Activity (AID 2283066); settings: primary human foreskin fibroblasts; actives raise or lower the signal
Outline: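 Human skin fibroblast cultures receive chemical for 24 h before PAI-1 is measured by ELISA; signal changes are fitted bidirectionally against DMSO-treated wells.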

CD40, CD40 (gene 958) = experiment: BSK_LPS_CD40: BioMAP Diversity Plus: LPS Assay for CD40 Biomarker Activity (AID 2283076); settings: primary human HUVEC with PBMC; actives raise or lower the signal
Outline: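 In the LPS system of human endothelial cells with peripheral blood mononuclear cells, CD40 levels were read by ELISA 24 h post-treatment. Signal changes in either direction were fitted against the DMSO baseline, with parallel SRB protein staining.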

Measured: AC50

E-selectin (Homo sapiens), sequence (P16581 whole entry, looked up): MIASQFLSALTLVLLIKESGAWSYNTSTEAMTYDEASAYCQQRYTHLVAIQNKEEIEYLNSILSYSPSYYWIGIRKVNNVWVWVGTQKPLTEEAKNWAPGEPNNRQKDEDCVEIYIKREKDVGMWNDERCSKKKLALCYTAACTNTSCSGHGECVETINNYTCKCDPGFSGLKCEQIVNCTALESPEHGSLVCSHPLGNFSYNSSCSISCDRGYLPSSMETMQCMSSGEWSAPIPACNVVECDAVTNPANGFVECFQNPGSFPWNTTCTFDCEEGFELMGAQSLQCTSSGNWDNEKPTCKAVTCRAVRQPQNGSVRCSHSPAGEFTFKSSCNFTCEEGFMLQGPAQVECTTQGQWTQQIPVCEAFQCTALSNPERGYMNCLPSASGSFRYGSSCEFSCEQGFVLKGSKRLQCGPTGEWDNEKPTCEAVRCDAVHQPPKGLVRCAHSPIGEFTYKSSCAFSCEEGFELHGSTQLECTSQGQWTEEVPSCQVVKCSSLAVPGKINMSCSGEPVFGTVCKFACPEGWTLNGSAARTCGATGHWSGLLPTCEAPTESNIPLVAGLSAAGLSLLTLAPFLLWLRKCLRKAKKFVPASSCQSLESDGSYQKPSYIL

Nc1ccccc1N
not listed: [16] | [17] | [18] | [19] | CD40, CD40 (gene 958)
inactive: all other assays above

Cc1ccc(Cl)cc1
not listed: [1] | [13] | [19] | CD40, CD40 (gene 958)
inactive: all other assays above

CCCCCCCC=O
not listed: [1] | [13] | [18]
inactive: all other assays above

O=c1[nH]cc(F)c(=O)[nH]1
active: CD40, CD40 (gene 958) 20.4 µM
not listed: [1] | [13] | [19]
inactive: all other assays above

CC(C)(C)c1cc(O)c(C(C)(C)C)cc1O
active: [2] 20 µM | [17] 20 µM | [11] 7.72 µM | [12] 1.39 µM
not listed: [13] | [16] | CD40, CD40 (gene 958)
inactive: all other assays above

Oc1ccc2c(c1)OC[C@@H](N1CCC(O)(c3ccc(F)cc3)CC1)[C@H]2O
not listed: [1] | [13] | [17]
inactive: all other assays above

NCC1(Cc2noc(=O)[nH]2)CCCCC1
not listed: [1] | [19] | CD40, CD40 (gene 958)
inactive: all other assays above

Cc1c(C(=O)O)c(O)cc2c1C(=O)c1c(O)c([C@@H]3O[C@H](CO)[C@@H](O)[C@H](O)[C@H]3O)c(O)c(O)c1C2=O
active: CD40, CD40 (gene 958) 0.782 µM
not listed: [16] | [17] | [18]
inactive: all other assays above

Cc1oc(-c2ccccc2)nc1CCOc1cccc2c1ccn2CCC(=O)O
not listed: [16] | [17] | [18] | CD40, CD40 (gene 958)
inactive: all other assays above

CCOC(=O)CCC(=O)OCC
not listed: [16] | [18]
inactive: all other assays above

c1cc(-c2ccncc2)ccn1
not listed: [1] | [13] | [19]
inactive: all other assays above

CN[C@H]1CC[C@@H](c2ccc(Cl)c(Cl)c2)c2ccc(S(N)(=O)=O)cc21
active: [2] 34.5 µM | [16] 32.2 µM | [17] 11.9 µM | [3] 31.6 µM | [4] 28.3 µM | [5] 30.6 µM | [6] 29.1 µM | [7] 25.3 µM | [8] 19.9 µM | [9] 14.9 µM | [10] 18.6 µM | [11] 30.5 µM | [12] 20 µM | [13] 26.6 µM | [14] 24.1 µM | [15] 18.7 µM

CCCCCCCCCCCC(=O)OC
not listed: [16] | [18] | [19] | CD40, CD40 (gene 958)
inactive: all other assays above

CCCCc1ccc2c(n1)[C@@H](c1ccc(OC)cc1C[C@H](C)C(=O)O)[C@H](C(=O)O)[C@H]2c1ccc2c(c1)OCO2
not listed: [1] | [17] | [19]
inactive: all other assays above

NC(=O)Cn1c(=O)cc(CCN2CCN(c3nccc4sccc34)CC2)c2ccc(F)cc21
not listed: [1] | [13] | [17] | [19] | CD40, CD40 (gene 958)
inactive: all other assays above

Cc1cc(NC(=O)C(=O)O)cc(C)c1Oc1ccc(O)c2c1CCC2
not listed: [1] | [16] | [17] | [18] | CD40, CD40 (gene 958)
inactive: all other assays above

— PubChem BioAssay (EPA / NIEHS)
